Compound activity deposited in PubChem BioAssay by several laboratories.
Rv3671c inh: inhibitors of M. tuberculosis serine protease Rv3671c; AID 2606; inhibition, % at 5.96 µM; P9WHR9; 0.048% of 320,000 active; in the data active = inhibition above about 38%;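 also: extracellular domain of Rv3671c used as enzyme; 0% = enzyme with DMSO and 100% = no enzyme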
Target sequence (P9WHR9 whole entry, looked up, the tested form may be a part): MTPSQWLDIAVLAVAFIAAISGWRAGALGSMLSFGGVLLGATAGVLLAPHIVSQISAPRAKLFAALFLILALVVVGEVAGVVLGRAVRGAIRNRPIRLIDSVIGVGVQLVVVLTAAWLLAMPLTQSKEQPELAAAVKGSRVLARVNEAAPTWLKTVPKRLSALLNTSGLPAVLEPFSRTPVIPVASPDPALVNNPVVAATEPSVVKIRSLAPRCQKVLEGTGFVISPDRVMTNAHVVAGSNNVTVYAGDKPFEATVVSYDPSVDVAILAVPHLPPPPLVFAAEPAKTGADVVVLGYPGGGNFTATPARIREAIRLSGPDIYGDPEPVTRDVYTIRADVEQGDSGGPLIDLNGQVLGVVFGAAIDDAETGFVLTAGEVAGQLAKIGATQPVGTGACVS
FBA Mtb inh: inhibitors of M. tuberculosis fructose-bisphosphate aldolase; inhibition, % at 1 µM; 2.3% of 360,000 active; purified M. tuberculosis FBA, fluorescence read-out; AID 588726;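 also: 0% = vehicle and 100% = reference inhibitor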
GDH-TPI counter-1: GDH-TPI coupled enzyme inhibition counter-screen; GDH-TPI coupled enzyme counterscreen, NADH absorbance; inhibition, % at 4.8 µM; 1.2% of 360,000 active; in the data active = inhibition above about 30%;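 also: 0% = DMSO wells and 100% = wells lacking the enzyme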
Vc quorum ag: inducers of Vibrio cholerae quorum light production without autoinducers; 0.16% of 350,000 active; activation, % at 18.7 µM; V. cholerae BH1578 lux reporter, luminescence, 6 h; in the data active = activation mostly above about 9.7%, no sharp cut-off
RecA intein inh: blocks M. tuberculosis RecA intein splicing. P9WHJ3. cell-free RecA intein splicing, fluorescence. inhibition, % (concentration not given with the values). 0.75% of 290,000 active. AID 2221; in the data active = inhibition above about 30%;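 also: 0% = vehicle wells and 100% = reference inhibitor control wells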
UGM FP inh: Mtb UDP-galactopyranose mutase inhibition; inhibition, % at 10 µM; purified UGM, fluorescence polarization probe displacement; 0.06% of 320,000 active; in the data active = inhibition above about 10%, passing the limit was not always enough
Mtb FBA confirm: confirmation of M. tuberculosis fructose-bisphosphate aldolase inhibitors | shares compounds with FBA Mtb inh | purified M. tuberculosis FBA, fluorescence read-out | inhibition, % at 1 µM | 78% of 5,600 active | AID 651616;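 also: 0% = vehicle wells and 100% = reference inhibitor wells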
GDH-TPI counter-2: inhibits GDH-TPI coupling enzymes, flagging Mtb FBA hits; shares compounds with FBA Mtb inh; GDH-TPI coupled enzyme counterscreen, fluorescence; inhibition, % at 1 µM; 81% of 5,600 active; in the data active = inhibition above about 10%
GDH-TPI DR: inhibits GDH-TPI coupling enzymes in dose response. shares compounds with FBA Mtb inh. GDH-TPI coupled enzyme assay, fluorescence, artifact counterscreen. IC50, µM. 79% of 170 active. AID 652145; call rule not given here
Active calls of the source: *; i = inactive; . = no result given; + = active, no number. This is a sample that favours compounds with a hit; in the whole collection about 4.1% have one here. Rule as the data show it, unless noted: active = inhibition above about 27%; inactive = the rest.

SMILES	Rv3671c inh	FBA Mtb inh	GDH-TPI counter-1	Vc quorum ag	RecA intein inh	UGM FP inh	Mtb FBA confirm	GDH-TPI counter-2	others
CN(Cc1nccn1C)C(=O)C1CCC(=O)N(Cc2cccc(C(F)(F)F)c2)C1 (stereo unspecified)	-6.1	0.9	-5.2	i	-4.6	-0.9	.	.
Cc1ccc(-n2c(O)c(C=NC3CCS(=O)(=O)C3)c3ccccc3c2=O)c(C)c1 (stereo unspecified)	-20.9	1.2	7.9	-0.7	-2.2	1.8	.	.
O=C(O)CN(c1ccccn1)S(=O)(=O)c1ccccc1	9.1	36.5*	-0.4	0.0	-0.4	-0.8	93.7*	87.4*
O=C(Nc1ccc(C2SCCS2)cc1)c1ccccc1	-4.4	-1.0	-3.1	-0.1	0.8	2.5	.	.
Nc1nc2nc(-c3ccc(F)cc3)cc(C(F)(F)F)n2n1	6.0	41.2*	-6.8	i	-8.7	-1.2	50.2*	40.2*
CCOc1ccc(-n2nc3ccc(N)cc3n2)cc1	.	73.8*	15.7	-0.2	0.5	1.1	14.4	0.9	GDH-TPI DR=1.09*
O=C(CCCCCN1C(=O)c2cccc3cccc(c23)C1=O)NCCCO	-1.1	33.5*	17.9	0.4	-2.8	0.6	96.7*	73.4*
COc1cccc(/C=C2\SC(=S)N(CCCC(=O)N3CCCCC3CCO)C2=O)c1 (stereo unspecified)	-11.9	-1.2	14.8	-0.3	0.3	0.3	.	.
O=C(COC(=O)c1ccccc1O)NCc1ccccc1Cl	5.4	0.7	1.3	i	.	1.6	.	.
O=C(Nc1cccc2c1CCCC2)c1cc(C2CCCCN2C(=O)c2cccs2)on1 (stereo unspecified)	.	-2.3	-6.2	i	.	.	.	.
Cc1c(OC(C)C(=O)NCCN2CCOCC2)ccc2c3c(c(=O)oc12)CCCC3 (stereo unspecified)	-5.9	34.1*	1.9	-0.6	-0.8	2.2	50.4*	37.7*
Cc1ccc(-c2cc3nc4c(c(=O)n3[nH]2)CCCC4)cc1	5.1	16.3	8.1	i	0.4	-3.2	.	.
Cc1cc(=O)oc2cc(NC(=O)COc3cccc(C(F)(F)F)c3)ccc12	-3.6	41.5*	15.7	-0.4	.	-2.7	70.6*	49.7*
O=C(O)c1ccccc1-c1ccccc1C(=O)Nc1ccc2c(c1)oc(=O)c1ccccc12	.	33.5*	29.9	i	.	.	2.2	-3.3
Cc1ccc(-c2nc3ncccc3o2)cc1NC(=O)COc1ccccc1	2.6	3.7	8.7	-4.5	9.2	0.5	.	.
COc1ccc(-c2cc(C(=O)N3CCCCC3)c3ccccc3n2)cc1OC	0.2	6.8	21.2	-0.4	1.1	-0.7	.	.
CCCCNc1c(-c2cccc(-c3ccc(OC)cc3)c2)nc2cc(C)ccn12	0.8	29.0*	10.0	i	.	-2.4	65.8*	57.5*
CC1(C(=O)NS(=O)(=O)C2CC2)CCN(C(=O)c2cc(F)cc(F)c2)C1 (stereo unspecified)	.	-0.3	-9.3	-0.3	.	.	.	.
OC[C@@H]1[C@@H](c2ccc(Cl)cc2)C(c2ccc(F)cc2)=NN1c1ccccc1	.	60.4*	3.1	-0.9	.	.	149.9*	98.2*
CCc1nc(C(N)=O)c2[nH]c(=O)n(-c3ccccc3F)c2n1	-3.4	104.9*	7.7	-4.6	-0.2	0.2	91.2*	74.0*
Cc1ccc(OCCCC(=O)ON=C(N)c2ccccc2C)cc1	0.5	-1.2	3.9	i	.	-0.4	.	.
COc1cc(C(=O)NCC(c2cccs2)N2CCOCC2)ccc1OCc1ccccc1 (stereo unspecified)	.	7.2	11.5	-1.5	.	.	.	.
COc1ccc(-n2c(SCC(=O)NCC3CCCO3)nc3ccccc3c2=O)cc1Cl (stereo unspecified)	.	-3.8	2.7	i	.	.	.	.
COc1ccc(-n2nc3ccc(N)cc3n2)cc1	.	56.1*	15.9	-0.7	.	.	53.9*	40.9*
CCc1c(C)nc2cc(-c3ccc(OC)cc3)[nH]n2c1=O	-1.4	34.6*	11.0	-0.4	-1.1	2.6	+	+
SMILES	Rv3671c inh	FBA Mtb inh	GDH-TPI counter-1	Vc quorum ag	RecA intein inh	UGM FP inh	Mtb FBA confirm	GDH-TPI counter-2	others
COc1ccc(Cl)c2sc(N(Cc3cccnc3)C(C)=O)nc12	-12.2	4.0	0.0	-0.2	0.2	-5.0	.	.
C(=C\c1ccc2nncn2c1)/c1ccccc1	.	50.3*	12.8	-0.2	.	.	11.3	-2.8
COc1ccc2cc(-c3nc4ccccc4n3C)c(=O)oc2c1	9.1	59.0*	38.9*	5.0	-36.3	-1.5	197.8*	+
Cc1cccc(C)c1OCC(O)CNC(C)C (stereo unspecified)	-11.9	-0.1	1.9	2.8	-1.0	1.6	.	.
Cc1cccc(-c2nc(C#N)c(N3CCC(C)CC3)o2)c1	.	8.9	0.0	i	-5.0	3.2	.	.
CSc1nccc(Oc2ccccc2Cl)n1	-7.7	110.2*	-4.4	0.8	-2.2	5.2	13.2	8.0	GDH-TPI DR=>10
COc1cccc(CN2CC(C(=O)N3CCN(c4ccc(Cl)cc4)CC3)CCC2=O)c1 (stereo unspecified)	-1.2	1.2	-2.2	1.6	1.4	-0.5	.	.
CN1CCN(S(=O)(=O)c2ccc3c4c(cccc24)C(=O)N3)CC1	-1.2	20.1	21.6	-0.4	-0.1	0.1	.	.
O=c1cc(-c2ccccc2)nc2cc(-c3ccc(F)cc3)[nH]n12	-2.4	44.4*	3.1	i	0.9	-0.2	-0.5	-3.2
CCc1nc2ccc(C(=O)N(CC)CCN(C)C)cn2c1N(C)Cc1cccs1	.	2.5	12.4	-0.3	.	.	.	.
Cc1cc(=O)oc2cc(NC(=O)c3ccnn3C)ccc12	-3.4	31.9*	8.8	i	-0.7	0.8	+	+
CC(C)C[C@@H](CNCC(=O)[C@H](Cc1ccccc1)NC(=O)c1[nH]cnc1C(=O)N[C@@H](C)CN)NC(=O)c1nc[nH]c1C(=O)N[C@@H](C)C(=O)O	.	1.7	8.1	-0.7	.	.	.	.
CCOc1ccc2[nH]c3c(NCCOC)ncnc3c2c1	7.8	70.6*	-1.1	-0.5	0.1	-3.1	64.4*	48.3*
COc1ccc(-c2cc(=O)c3cc(OC)c(OC)cc3[nH]2)cc1	-6.3	57.5*	19.0	i	-1.2	-3.2	65.6*	59.2*
CCOC(=O)c1oc2cccc(OCC(O)CNC(C)C)c2c1C (stereo unspecified)	1.4	90.9*	7.9	i	1.8	-1.4	11.1	-4.1	GDH-TPI DR=1.51*
COc1ccc2[nH]c(C(=O)O)c(CCC(=O)O)c2c1	8.6	41.5*	-0.6	-0.2	2.3	-4.0	77.9*	59.0*
